SIRT5 block = SIRT5 desuccinylase inhibitors, primary screen, biochemical, fluorescence imaging, single point, set 5; 330,000 compounds, 1.1% hits; inhibition, % at 15 µM; Purified SirT5, succinyl-peptide AMC, trypsin-coupled fluorescence; NAD-dependent protein deacylase sirtuin-5, mitochondrial (Homo sapiens), Q9NXA8; in the data active = inhibition above about 15%
ERAP1 inh = human ERAP1 aminopeptidase inhibitors, primary screen, biochemical, single point, plate reader | Endoplasmic reticulum aminopeptidase 1 (Homo sapiens), Q9NZ08 | 340,000 compounds, 0.15% hits | recombinant ERAP1, Leu-AMC fluorescence, 60 min | inhibition, % at 10.7 µM;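 active = mean replicate inhibition of at least 30%, or all replicates individually reaching that 30% level; inactive = mean below 30% and not every replicate reaching it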;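 also: 0% = neutral control wells and 100% = L-leucinethiol positive control wells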
FGF22 binding = binders of human FGF22 protein, primary screen, FGF22 synaptogenesis inhibitor project, biophysical, thermal shift, single point. Fibroblast growth factor 22 (Homo sapiens), Q9HCT0. recombinant FGF22 thermal shift, SYPRO orange fluorescence; percent of sucrose octasulfate shift, DMSO zero. activity (Tm shift, normalised), % at 9.99 µM. 340,000 compounds, 1.5% hits;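 active = mean Tm shift, scaled 0 neutral to 100 positive control, at about 1.3% or above, every replicate too, limit read from the data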
CASP6 VEID inh = human caspase-6 inhibitors, primary screen, biochemical, VEID-R110 fluorescence, single point, set 2 | P55212 | purified caspase-6, Z-VEID-R110 cleavage fluorescence | inhibition, % at 12.5 µM | 350,000 compounds, 0.53% hits | AID 686996, 2013;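 active = mean inhibition across replicates at least about 35%, with every replicate also reaching that limit, limit read from the data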;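 also: 0% = median of neutral control wells and 100% = no fluorescence left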
The depositor's hits bear a star; · = no result shown. This is a sample that favours compounds with a hit; in the whole collection about 3.1% have one here.

SMILES	SIRT5 block	ERAP1 inh	FGF22 binding	CASP6 VEID inh
C[C@@H]1CN([C@@H](C)CO)C(=O)c2cccc(NC(=O)c3ccncc3)c2O[C@H]1CN(C)Cc1ccc(C(F)(F)F)cc1	2	3	0	4
Cc1ccccc1OCC(O)CN1CCCCC1 (stereo not given)	-2	1	0	-5
CCn1c(SCC(=O)Nc2ccc(OC)cc2)nc2nc3c(cc2c1=O)CCCC3	16*	-3	0	6
CCOc1ccc(NC(=O)CSc2nnc(Cn3cnc([N+](=O)[O-])n3)n2CC)cc1	1	3	43*	1
Cc1ccc(-c2csc(Nc3ccccn3)n2)cc1	-7	-1	0	-1
CCC(=O)N(C)C[C@H]1Oc2cc(-c3ccccc3OC)ccc2S(=O)(=O)N([C@@H](C)CO)C[C@H]1C	-3	5	0	-5
CNC(=O)/C(C#N)=C\c1ccc(CNS(=O)(=O)c2ccc(Cl)cc2)o1	6	33*	0	0
OC(CNCC#Cc1ccccc1)c1ccccc1 (stereo not given)	-5	·	0	0
COc1ccc(CN(C)C[C@@H]2Oc3ccc(NC(=O)CCC(F)(F)F)cc3CC(=O)N([C@@H](C)CO)C[C@@H]2C)cc1	-3	1	0	-1
COC(=O)[C@]1(Cc2ccccc2)N[C@H](CN(C)C(=O)NC(C)C)[C@@H]2C(=O)N(Cc3ccccc3)C(=O)[C@@H]21	-4	5	1	2
CCOc1ccc2nc(SCC(=O)NCc3ccc(OC)cc3)[nH]c2c1	27*	0	0	-3
Cc1cccc(Cl)c1NC(=O)NCCCN1CCOCC1	·	-1	-1	-19
COc1ccc(C(=O)c2ccc(CC(=O)O)s2)cc1	1	0	1	2
CO[C@H]1CN(C)C(=O)c2ccc(NS(=O)(=O)c3cccc(Cl)c3)cc2OC[C@@H](C)NC[C@H]1C	2	12	0	41*
Cn1c(-c2ccc3ccccc3n2)[n+](C)c2ccccc21	3	·	0	-7
C[C@H](CO)N1C[C@H](C)[C@@H](CN(C)Cc2ccc(F)cc2)Oc2ncc(C#Cc3cccnc3)cc2C1=O	2	·	0	·
CCOC(=O)C1=C(O)/C(=C/c2ccc(OCC(=O)O)c(OC)c2)SC1=Nc1ccc(OCC)cc1	6	0	0	37*
CNC[C@H]1OCCCC[C@@H](C)Oc2ccc(NS(=O)(=O)c3ccccc3)cc2C(=O)N([C@@H](C)CO)C[C@H]1C	-1	-2	0	0
Cc1ccc(S(=O)(=O)N(C)C[C@H]2OCCCC[C@H](C)Oc3ccc(NS(=O)(=O)c4ccc(F)cc4)cc3C(=O)N([C@H](C)CO)C[C@H]2C)cc1	25*	0	0	15
C[C@H](NC(=O)c1ccc(Cl)cc1)C(=O)NCCc1ccc(S(N)(=O)=O)cc1	-1	-7	44*	-1
Cc1ccc(S(=O)(=O)N2CCCCC2)cc1NC(=O)COc1ccccc1F	-3	1	43*	-3
C/C=C/c1ccc([C@H]2[C@H](CO)N[C@H]2CN(CC(C)C)C(=O)c2ccccn2)cc1	-2	·	0	·
C[C@H]1CN([C@@H](C)CO)C(=O)c2cccc(NC(=O)c3ccncc3)c2O[C@@H]1CN(C)C(=O)Nc1ccc(F)cc1	3	2	0	1
O=C(NNC(=O)c1cccs1)c1ccc(F)cc1	·	1	43*	0
O=C(C[C@H]1C[C@H]2c3cc(NS(=O)(=O)c4ccc(F)cc4)ccc3O[C@H]2[C@H](CO)O1)NCC1CC1	·	·	0	·
SMILES	SIRT5 block	ERAP1 inh	FGF22 binding	CASP6 VEID inh
Cc1noc(C)c1S(=O)(=O)Nc1ccc2c(c1)CC(=O)N([C@H](C)CO)C[C@H](C)[C@H](CN(C)Cc1ccncc1)O2	20*	1	0	-1
COc1ccccc1CC(=O)NNC(=O)c1cccs1	-6	-2	44*	-2
COc1cccc(NC(=O)c2ccc(NCCCN3CCC(C)CC3)c([N+](=O)[O-])c2)c1	-1	0	0	-16
COc1cccc(-n2nc(C(N)=O)c(O)cc2=O)c1	-4	-3	43*	-1
CCNC(=O)C[C@@H]1CC[C@H]2[C@@H](COc3ccc(NS(=O)(=O)c4ccccc4C)cc3C(=O)N2C)O1	7	-1	0	2
O=C(C[C@@H]1C=C[C@H](NC(=O)CN2CCOCC2)[C@@H](CO)O1)NCCc1ccccc1	1	2	0	-1
N=C(N)SCc1ncccc1O	6	-3	0	43*
CC(=O)c1sc(NC(=O)c2ccc(C)c(C)c2)nc1C	·	0	44*	-1
Cc1ccccc1C(=O)N1CCC(C(=O)N2CCN(c3ncccn3)CC2)CC1	-1	0	0	2
Cc1ccc(S(=O)(=O)N(C)C[C@@H]2OCCCC[C@@H](C)Oc3ccc(NS(=O)(=O)c4ccc(Cl)cc4)cc3C(=O)N([C@H](C)CO)C[C@H]2C)cc1	23*	0	0	0
O=S(=O)(/N=C(/Nc1nc2ccccc2s1)c1ccccc1)c1ccc(F)cc1	-1	-1	·	-1
CC(C)C[C@H]1CNC(=S)N1C[C@H]1CCCN1C[C@H](Cc1ccc(O)cc1)N1C[C@H](Cc2ccc(O)cc2)N(CC2CCCCCC2)C1=S	·	-1	43*	-4
COc1cccc(-c2c(-c3cc(OC)cc(OC)c3)n(C)c3ccc(-c4ccc(OC)nc4)cc23)c1	-10	5	44*	-5
COc1ccc(-c2cc3ccccc3cn2)cc1	-1	5	44*	0
COCC(=O)Nc1ccc2c(c1)C(=O)N(C)[C@@H]1CC[C@@H](CC(=O)NC3Cc4ccccc4C3)O[C@@H]1CO2	-4	2	0	-1
CC(=O)C1=C(O)C(=O)N(c2nccs2)C1c1ccccc1F (stereo not given)	5	6	0	-4
C[C@H](CO)N1C[C@H](C)[C@@H](CN(C)S(=O)(=O)c2cccc(F)c2)Oc2ncc(C#CC3CCCCC3)cc2C1=O	30*	0	0	1
C[C@@H]1CN([C@@H](C)CO)C(=O)c2cc(C#CCc3ccccc3)cnc2O[C@@H]1CN(C)Cc1cccnc1	3	-1	0	0
Cc1ccc2nc(SC(C)C(=O)N3CC(C)OC(C)C3)[nH]c2c1 (stereo not given)	22*	4	43*	-3
COc1ccc(-c2csc(NC(=O)CSCc3c(C)noc3C)n2)cc1OC	-4	1	0	60*
